From PubChem BioAssay (NCATS)
Records with an inconclusive call do not appear. Values without a mark were called inactive. Calls come from the whole dose curve. Starred links: 1 amine or outer side, 2 acyl side, 3 side chain; linkers in the order of their positions; H or OH if unused. Positions of bridges follow the written chain, without caps; N, C: chain ends. Non-standard residues stand in square brackets, D forms with d. Residues, ends and D or L forms follow the SMILES beside them. ξ: configuration not given here. Phe(3R-OH) = O=C([C@@H](N[*:1])[C@H](O[*:3])c1ccccc1)[*:2]; NMeTrp(4-OMe) = CN[C@@H](Cc1c[nH]c2cccc(OC)c12)C(=O)O; ξThr(3R)(O-yl) = C[C@@H](O[*:3])C(N[*:1])C(=O)[*:2]; NMeThr(3ξ) = CN[C@H](C(=O)O)C(C)O; NMeL = CN[C@@H](CC(C)C)C(=O)O; NMeV = CN[C@H](C(=O)O)C(C)C; ξIle = CC[C@H](C)C(N)C(=O)O; ξV = CC(C)C(N)C(=O)O

test: qHTS for inhibitors of Rabies Virus screened against the NCATS CANVASS Library (AID 1347402); conditions: Rabies virus infection cell assay; series mostly up to 45.9 µM; activity change, negative = inhibition: at the top concentration; note: 0% is about no effect

| Structure (SMILES) | activity change, negative = inhibition [%] |
| --- | --- |
| CC(O)/C=C/C1(O)C(C)(C)CC(O)CC1(C)O (stereo unspecified) | -1.96 |
| O=C(O)[C@@]12CO[C@@]3(O)C4CCN(CC[C@H]31)[C@H]4c1c2[nH]c2ccccc12 | -8.87 |
| CC[C@H](C)C(NC(=O)[C@@H](NC)C(C)C)C(=O)NC1C(=O)N(C)[C@@H](C(C)O)C(=O)N[C@@H](C(C)C)C(=O)N(C)[C@@H](CC(C)C)C(=O)NC(C(C)C)C(=O)N(C)[C@@H](C(C)C)C(=O)N(C)[C@@H](Cc2c[nH]c3cccc(OC)c23)C(=O)N[C@@H](C(C)C)C(=O)N[C@@H]([C@H](O)c2ccccc2)C(=O)N[C@@H](C(C)C)C(=O)O[C@@H]1C (stereo partly drawn) (H-[NMeV][ξIle][ξThr(3R)(O-yl)][NMeThr(3ξ)]V[NMeL][ξV][NMeV][NMeTrp(4-OMe)]V[Phe(3R-OH)]V; ester 3-C) | 51.2 |
| COc1cc2c(c(O)c1O)C(=O)c1c(coc1C)C2=O | -13.2 |
| CC(=O)N[C@H](C)c1nc(/C=C/C=C/C(=O)CC2CC(=O)CC[C@]2(C)O)cs1 (stereo partly specified) | -4.07 |
| COc1ccc([C@@H]2c3cc(OC)c(OC)cc3C(=O)C(C)C2C)cc1OC (stereo partly specified) | -15.8 |
